# Bioassay records: PubChem, National Center for Advancing Translational Sciences (NCATS)
# This is a sample that favours compounds with a hit; in the whole collection about 8% have one here.
# SW480 rerep – A quantitative high throughput screen for small molecules that induce DNA re-replication in SW480 colon adenocarcinoma cells. actives 1.8% (n = 340,000). SW480 DNA re-replication, Hoechst DNA content imaging, 48 h. AID 624297, 2012. Potency, µM (doses to about 46.1 µM), for inactives: at the highest dose re-replication activation, hits mostly activators; also: % of control where 0% means no effect; nearly all actives have a fitted effect of over 55% in size
#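 Treated cells incubate 48 hr (37 C, 5% CO2), are stained 40 min with Hoechst, and nuclear fluorescence is enumerated; a rise in nuclei with high DNA signal marks re-replication.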
# KB-3-1 cytotox – qHTS assay for MDR1-selective chemotherapeutics: Primary screen using the parental adenocarcinoma cell KB-3-1; AID 1347075, 2019; KB-3-1 viability, CellTiter-Glo ATP luminescence, 72 h; actives 1.4% (n = 400,000); Potency, µM (doses to about 46.1 µM), hits mostly cytotoxic; also: % is scaled to controls: 0 for no effect and ±100 for the full control effect; nearly all actives have a fitted effect of over 60% in size
#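 Using CellTiter-Glo luminescence, growth of non-resistant KB-3-1 adenocarcinoma cells is assessed 72 h after pin-tool compound addition at 37 °C. Normalized responses across the concentration series yield fitted curves.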
# KB-V1 MDR tox – qHTS assay for MDR1-selective chemotherapeutics: Primary screen using the drug-selected MDR subline cells KB-V1. KB-V1 MDR cells viability, CellTiter-Glo, 72 h. Potency, µM (doses to about 46.1 µM), usual class: cytotoxic. actives 3.4% (n = 400,000). AID 1347076, 2019; also: % is scaled to controls: 0 for no effect and ±100 for the full control effect; nearly all actives have a fitted effect of over 60% in size
#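 Cytotoxicity toward P-gp-expressing KB-V1 cells was determined as loss of CellTiter-Glo luminescence after 72 h at 37 degrees C. Compounds were tested in quantitative HTS format across a concentration range, with curves fitted to normalized data.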
# HT1080-NT tox – qHTS for induction of synthetic lethality in tumor cells producing 2HG: qHTS for the HT-1080-NT fibrosarcoma cell line. HT-1080-NT fibrosarcoma viability, CellTiter-Glo ATP luminescence, 48 h. Potency, µM (top dose mostly 46.1 µM), inactives show top-dose activity, negative = less viability, most hits filed as cytotoxic. actives 1.6% (n = 360,000);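 also: NT is the 2HG producing partner of a matched IDH1 knockdown line; 0% = DMSO-treated cells and -100% = media-only wells without cells; nearly all actives have a fitted effect of over 55% in size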
#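 Toxicity toward the 2HG-producing NT line was scored as %Activity, normalised to DMSO and no-cell wells, from CellTiter-Glo luminescence after 48 hours' treatment.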
# HT1080 IDH1KD tx – qHTS for induction of synthetic lethality in tumor cells producing 2HG: qHTS for the HT-1080-IDH1KD cell line | AID 686971, 2013 | Potency, µM (titrated, usually from 46.1 µM), for inactives: top-dose activity, negative = toxicity, most hits filed as cytotoxic | actives 2% (n = 360,000) | HT-1080 IDH1 knockdown viability, ATP luminescence, 48 h;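 also: 0% = DMSO wells and -100% = cell-free medium wells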
#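 Cytotoxicity counter-line: IDH1KD HT-1080, 48 h, CellTiter-Glo. Curves classed by r2, magnitude and activity.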
# MCF10A rerep – A quantitative high throughput screen for small molecules that induce DNA re-replication in MCF 10a normal breast cells; AID 624296, 2012; MCF 10A DNA re-replication, Hoechst nuclear intensity, 48 h; Potency, µM (doses to about 46.1 µM), inactives show at the top dose activity, positive = re-replication, actives largely listed as activators; actives 2.9% (n = 350,000); also: % of control where 0% means no effect; nearly all actives have a fitted effect of over 50% in size
# The depositor's hits bear a star; i = inactive; ? = inconclusive; / = no result shown; [ ] = another dose, or the depositor's remark. Calls follow the shape of the dose curve; as a rule, active = well fitted curve in the direction sought with a large enough effect; inconclusive = small, poorly fitted or top-dose-only effect, or another doubt; inactive = no such curve, though single readings can be large; an effect the other way counts as inactive or inconclusive. Potency is read from the fitted curve at half-maximal effect.
SMILES,SW480 rerep,KB-3-1 cytotox,KB-V1 MDR tox,HT1080-NT tox,HT1080 IDH1KD tx,MCF10A rerep
N#CC1=C2SCC(O)(c3ccccc3)N2C(=O)CC1c1cccs1 (stereo not drawn),7.3µM*,0.73µM*,0.58µM*,0.63µM*,0.35µM*,1.3µM*
O=C(Nc1nccs1)C1Cc2ccccc2CN1S(=O)(=O)c1ccc(F)cc1 (stereo not drawn),4.1µM*,i,i,1%,-6%,425%[0.0737 µM]
COc1ccc(C(=O)Nc2ccc(S(=O)(=O)N3CCOCC3)cc2)cc1,-2%[9.22 µM],i,i,4%,-5%,-1%
COc1ccc(CNC(=O)C2=C(C)C(=O)OC23CCN(C(C)=O)CC3)cc1,/,i,i,/,/,/
Cc1nc(C)c(-c2csc(Nc3cccc(O)c3)n2)s1,-1%,i,?,?,?,-10%
O=C(Nc1nnc(-c2ccncc2)o1)c1ccc(Br)s1,?,21µM*,?,-18%,?,?
COc1ccc(NC(=O)c2cnc(SC)nc2)cc1,?,16µM*,?,?,?,?
COc1ccc(-c2cc(C(=O)Nc3ccc(S(N)(=O)=O)cc3)c3ccccc3n2)cc1OC,5.8µM*,i,i,-22%,?,8.2µM*
CCCCCCC(=O)N(O)C1CC(=O)N(c2ccc(Br)cc2)C1=O (stereo not drawn),?,i,i,?,16µM*,?
COc1ccc(-c2cccc(-c3cc(=O)oc4cc(OC)c(OC)c(OC)c34)c2)cc1,?,?,23µM*,?,?,?
CCOc1ccc(NC(=O)c2ccco2)c([N+](=O)[O-])c1,?,i,i,-20%,?,23%
O=C(NCc1ccco1)C1CC(c2cc(C(F)(F)F)cc(C(F)(F)F)c2)=NO1 (stereo not drawn),13µM*,4.1µM*,10µM*,5.8µM*,2.6µM*,6.5µM*
Cc1cccc(NS(=O)(=O)c2ccc3c(c2)CC(C)N3C(=O)C2CCC2)c1C (stereo not drawn),/,23µM*,?,/,/,/
O=C(Nc1ccc(F)cc1)Nc1nnc(COc2ccccc2F)s1,-5%,i,?,?,15µM*,?
CCCCN1CC(COCc2ccccc2)Oc2cccc(Oc3ccc(C)cc3)c2S1(=O)=O (stereo not drawn),65%,i,i,?,-3%,-16%
Cc1ccc(C(C)C)c(OCCCN(C)Cc2ccccc2)c1,?,i,12µM*,-22%,?,23µM*
O=c1/c(=C\c2ccc(O)cc2)sc2n1C(c1ccccc1)C(c1ccccc1)=NN=2 (stereo not drawn),?,?,?,-17%,-22%,7.3µM*
O=C(Nc1cccc(Cl)c1)Nc1nnc(CSCCOc2ccc(Cl)cc2)s1,?,?,i,16µM*,18µM*,5.2µM*
Cc1ccc(N(Cc2cccs2)C(=O)c2ccc(Br)o2)cc1,/,i,i,/,/,/
FC(F)(F)c1nc2nc(Cl)c(Cl)nc2[nH]1,/,?,i,-17%,-20%,/
Cc1ccc(SCC(=O)OCC(=O)N(CC(C)C)c2c(N)n(Cc3ccccc3)c(=O)[nH]c2=O)c(C)c1,?,i,i,?,23µM*,?
CCN(c1ccccc1)S(=O)(=O)c1ccc(Cl)c(C(=O)N2CCCC2)c1,-8%,i,i,12%,1%,-5%
CC(=O)c1ccc(NC(=O)CN(C)S(=O)(=O)c2cc3c(cc2C)NC(=O)CO3)cc1,/,i,i,/,/,/
O=C(NCc1cccnc1)c1cc(-c2ccccc2)on1,-4%,i,?,-21%,-6%,0%
COc1ccccc1OCC(=O)N1CCCC(Nc2ccc(F)c(F)c2)C1 (stereo not drawn),1%,i,?,4%,1%,2%
SMILES,SW480 rerep,KB-3-1 cytotox,KB-V1 MDR tox,HT1080-NT tox,HT1080 IDH1KD tx,MCF10A rerep
O=C1c2cccc(OCc3ccc(F)cc3)c2CCN1Cc1ccc(F)cc1,8%,2.9µM*,3.3µM*,-28%,?,21µM*
CCOc1ccccc1C=C1SC(=S)N(CC)C1=O,-4%,i,i,12%,19%,2%
COc1ccc(CN2C(=O)c3cccc4cccc(c34)C2=O)cc1,18µM*,i,i,?,8%,-4%
Cc1ccc(C(=O)N/N=C\c2ccc(Br)o2)o1,-1%,i,i,14%,19%,2%
CCc1ccc(S(=O)(=O)Nc2cc3c(cc2C)n(C)c(=O)n3C)cc1,-7%,5.2µM*,i,16µM*,15µM*,?
Cc1ccc(N(CC(=O)NCC(O)c2ccccc2)S(=O)(=O)c2ccc(C)cc2)cc1 (stereo not drawn),4%,i,i,-14%,-5%,10%
COc1ccc(-c2nc3c4ccccc4ccn3c2Cc2cccc(F)c2)cc1OC,/,i,i,23µM*,?,/
COc1ccc2oc(C(=O)N(C)CCOc3ccc(Cl)cc3)c(C)c2c1,5%,i,i,10%,-1%,9%
CCN(CC)c1nc(-c2ccc(Cl)cc2)cc(C(F)(F)F)c1C#N,?,i,i,-4%,-7%,1.2µM*
CCn1c(CN2CCCCC2)nc2cc(NC(=O)COc3cc(C)ccc3C(C)C)ccc21,/,?,i,/,/,/
COc1ccc(/C=N/Nc2nonc2N)cc1,-9%,?,21µM*,9%,5%,0%
Cc1nc(Nc2nc3ccccc3o2)nc2c1CCCC2,/,i,i,/,/,/
Cc1ccc(C)c(NC(=O)CSc2nnc(CNC(=O)c3ccccc3)n2-c2ccccc2)c1,/,i,i,/,/,/
O=C(c1cccnc1)N1CCCC(Nc2ccc(F)cc2)C1 (stereo not drawn),-7%,i,i,13%,1%,-1%
COc1ccccc1NS(=O)(=O)c1ccc(Cl)c(NC(=S)NC(=O)C2CCCC2)c1,1%,i,?,-25%,?,?
COc1ccc(/C=N\NC(=O)c2ccccc2F)cc1COc1ccc(F)cc1,3%,i,i,-17%,-14%,6%
CCCNC(=O)c1noc2c1CCc1cc(OC)ccc1-2,1%,i,i,5%,2%,5%
CCOc1ccc2[nH]c(=O)c(CN(CCc3ccccc3)C(=O)N3CCOCC3)cc2c1,-6%,i,15µM*,8%,-1%,0%
